# From PubChem BioAssay (NCI)
# This is part of a sample that, as a whole, favours compounds with a hit. Of some 79,000 tested, about 15% had one in any assay. A number with no mark means an inactive call. The source made the active and inactive calls. Cut-off read from the data, not from the text of the source: active = growth inhibition above about 70%; inactive = the rest.
# Columns and labels:
# [1] = NCI Yeast Anticancer Drug Screen. Data for the rad50 strain (AID 155);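 note: 0% = growth of vehicle-only cultures of the same strain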; conditions: S. cerevisiae rad50 strain growth inhibition, stronger effect = higher value
# In short: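 Readout: growth inhibition relative to vehicle-treated cultures. Compound exposure was carried out in a genetically defined yeast strain deficient in DNA damage repair.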
# [2] = NCI Yeast Anticancer Drug Screen. Data for the mec2-1 strain (AID 157); conditions: S. cerevisiae mec2-1 strain, stronger effect = higher value
# In short: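 Vehicle-treated cultures served as reference for growth inhibition of compound-exposed mec2-1 yeast.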
# [3] = NCI Yeast Anticancer Drug Screen. Data for the sgs1 mgt1 strain (AID 161);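 note: 0% = growth of cultures given vehicle only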; conditions: S. cerevisiae sgs1 mgt1 strain, stronger effect = higher value
# In short: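 Mutant yeast exposed to compound; growth scored against vehicle-only wells.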
# [4] = NCI Yeast Anticancer Drug Screen. Data for the cln2 rad14 strain (AID 165);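 note: 0% = growth equal to vehicle treated cultures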; conditions: S. cerevisiae cln2 rad14 strain, stronger effect = higher value
# In short: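 Each compound was tested on cln2 rad14 yeast. Inhibition of growth was calculated against vehicle-exposed controls.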
# [5] = NCI Yeast Anticancer Drug Screen. Data for the bub3 strain (AID 167); conditions: S. cerevisiae bub3 mutant strain, stronger effect = higher value
# In short: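 Readout: yeast growth inhibition, expressed relative to vehicle-only wells. The test organism is a mutant strain from a panel with lesions in DNA repair or checkpoint genes.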
# [6] = NCI Yeast Anticancer Drug Screen. Data for the mlh1 rad18 strain (AID 175); conditions: S. cerevisiae mlh1 rad18 strain growth inhibition, stronger effect = higher value
# In short: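 Vehicle-treated cultures served as the reference for growth inhibition in a yeast strain carrying DNA damage repair alterations exposed to each compound.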
# [7] = at 5.0 µM (retest, dose inferred, filed as 0.5)
# [8] = at 50.0 µM (retest, dose inferred, filed as 5.0)
SMILES,"growth inhibition [1, 7]","growth inhibition [1, 8]",growth inhibition ([1]; at 50.0 µM),"growth inhibition [2, 7]","growth inhibition [2, 8]",growth inhibition ([2]; at 50.0 µM),"growth inhibition [3, 7]","growth inhibition [3, 8]",growth inhibition ([3]; at 50.0 µM),"growth inhibition [4, 7] [%]","growth inhibition [4, 8]",growth inhibition ([4]; at 50.0 µM),"growth inhibition [5, 7]","growth inhibition [5, 8]",growth inhibition ([5]; at 50.0 µM),"growth inhibition [6, 7]","growth inhibition [6, 8]",growth inhibition ([6]; at 50.0 µM)
CCCN(CCC)Cc1cc2c(cc1O)CC[C@@H]1[C@@H]2CC[C@]2(C)C(=O)CC[C@@H]12,98% (active),87% (active),84% (active),100% (active),89% (active),51.8%,100% (active),62%,80.1% (active),52,20%,60.9%,99% (active),89% (active),37.5%,99% (active),94% (active),65.2%
CCOC(=O)N1C=C(C(=O)OC)C(c2ccccc2)C(C(=O)OC)=C1,4%,6%,-15.2%,0%,20%,-9.35%,5%,14%,-6.3%,-5,4%,32.6%,8%,35%,-4.25%,2%,20%,1.25%
CCC(=O)C(CCN(CC)CC)(CCN(CC)CC)c1ccccc1,-1%,-5%,87.5% (active),-2%,-4%,99.3% (active),-2%,-4%,42.4%,3,-8%,71% (active),1%,-3%,99.2% (active),-2%,-7%,97.8% (active)
Cc1c(O)ccc(C(=O)CCl)c1O,-147%,38%,58.8%,-44%,5%,61.6%,-53%,42%,60.4%,-55,-11%,12.9%,-69%,-3%,41.4%,-111%,33%,68.3%
N=c1n(CC(=O)NC23CC4CC(CC(C4)C2)C3)c2ccccc2n1CC(=O)NC12CC3CC(CC(C3)C1)C2,-4%,34%,59.1%,-15%,8%,34.2%,-2%,42%,44.5%,-14,25%,44%,-19%,12%,59.5%,-5%,27%,79.1% (active)
C=C1CC2(CC(C(C)C)CCC2C)OC1=O (configuration not stated),14%,38%,7.5%,13%,52%,-2.45%,23%,54%,14.7%,31,57%,19.6%,42%,53%,-11.8%,35%,64%,2.3%
CCOC(=O)C(=O)N1C(C)=C(C(=O)OCC)CC(C(=O)OCC)=C1C,35%,44%,-24.6%,18%,19%,-26.2%,30%,32%,-17.8%,29,18%,-34%,27%,25%,-8.45%,32%,31%,-44.1%
Cc1ccc(NC(=O)CCCC(=O)C(C#N)c2ccccc2C)cc1C (configuration not stated),-5%,7%,-17.3%,-2%,3%,11.4%,-5%,-19%,10.6%,-8,-5%,-19.1%,-1%,2%,5.75%,1%,-4%,12.1%
COc1ccc(C(=O)C2Cc3c(ccc4ccccc34)OC2=O)cc1 (configuration not stated),4%,1%,2.05%,-2%,-11%,-1.25%,-3%,2%,-7.8%,7,1%,20.1%,-1%,-2%,-30.4%,-5%,-5%,-11.3%
Cc1ccc(S(=O)(=O)NCCSCCSCCNS(=O)(=O)c2ccc(C)cc2)cc1,-1%,-7%,55.4%,-2%,-8%,92.2% (active),-2%,1%,50.5%,-3,-5%,86.9% (active),0%,-1%,94.6% (active),-2%,-2%,55.2%
Cn1c(=O)c2c(ncn2CCCCOc2ccc3c(c2)[n+]([O-])nc(N)[n+]3[O-])n(C)c1=O,4%,38%,44%,14%,23%,51.9%,5%,34%,69.9%,-23,52%,69%,-8%,63%,56.5%,32%,82% (active),75.8% (active)
CC(CCl)OC(=O)Nc1cccc(C(F)(F)F)c1 (configuration not stated),55%,82% (active),73.1% (active),40%,50%,31.5%,42%,70% (active),83% (active),41,51%,62%,37%,77% (active),74.8% (active),55%,87% (active),73% (active)
COc1cc(C=O)c(Cl)cc1O,2%,21%,55%,1%,43%,67%,1%,47%,90% (active),-4,25%,60.2%,-2%,14%,44.5%,2%,34%,77.8% (active)
Cc1ccc(S(=O)(=O)N/N=C2\CC(C)OC3=C2CCCCCC3)cc1 (configuration not stated),13%,95% (active),75.5% (active),0%,94% (active),79.3% (active),1%,93% (active),61.1%,-3,92% (active),77.5% (active),1%,95% (active),75.6% (active),31%,95% (active),67.8%
CCOC(=O)N1C2C=CC(=O)C(C=C2)N1C(=O)OCC (configuration not stated),-1%,43%,72.8% (active),-9%,61%,85.5% (active),1%,73% (active),85.1% (active),7,30%,67.8%,1%,61%,86.7% (active),18%,85% (active),94.3% (active)
CCCCCCCCCSC(=S)N(C)NC(=O)c1ccccn1,14%,70% (active),89% (active),6%,81% (active),94% (active),4%,82% (active),93.8% (active),-3,71% (active),92.1% (active),-7%,78% (active),92% (active),8%,85% (active),93.7% (active)
c1ccc(CC[n+]2csc3ccccc32)cc1,-2%,73% (active),57%,0%,84% (active),50.5%,-2%,81% (active),36.3%,-8,35%,31.8%,0%,90% (active),63.8%,-2%,83% (active),54.6%
O=C1OC(=O)C2C(c3ccccc3)=C(c3ccccc3)C(c3ccccc3)=C(c3ccccc3)C12 (configuration not stated),37%,77% (active),61%,35%,72% (active),50%,33%,62%,54.4%,32,67%,76.2% (active),29%,63%,56%,47%,81% (active),62%
COc1ccc(CSC(=S)Nc2ccccc2C(F)(F)F)cc1,8%,93% (active),98.3% (active),6%,97% (active),99.2% (active),1%,99% (active),99.2% (active),-1,94% (active),98.6% (active),-3%,96% (active),99% (active),4%,95% (active),99% (active)
